This passage reports growth results from PubChem BioAssay (NCI).

SMILES strings stand for the structures. About 83,000 compounds went through this panel and 20% of them were active in at least one assay; those are over-represented in the sample as a whole.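 For each line, cells grew in 96-well plates with the test compound present at a single concentration for 48 hours.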 A number with no mark means an inactive call. Activity calls are given as the source filed them. Rule for the calls: active = growth percent below 10; inactive = the rest.

Test systems include NCI-H23 lung; NCI-H226 lung; NCI-H322M lung; HOP-62 NSCLC; NCI-H460 lung; HOP-92 NSCLC; A549/ATCC NSCLC; 786-0 renal; COLO 205 colon; DU-145 prostate; K-562 leukemia; MALME-3M melanoma; MDA-MB-231 breast; RXF 393 renal; SF-268 CNS; SF-295 CNS; SF-539 CNS; UACC-257 melanoma; M14 melanoma.
Holding throughout (assay): NCI-60 one-dose screen, 48 h (100 = growth as untreated, 0 = no growth, -100 = all killed)
Details in all cases: 10 µM unless noted

For the compound `COc1cc(/C=C/C(=O)N2CCN(C(=O)c3cc(OC)c(OC)c(OC)c3)CC2)ccc1OCCCOc1cc2c(cc1OC)C(=O)N1CCC[C@H]1C=N2`, the growth with NCI-H23 lung is -13.6% (active); in the assay on NCI-H226 lung, -8.72% (active); with NCI-H322M lung, -5.89% (active); in the assay with HOP-62 NSCLC, 9.35% (active); in the assay on NCI-H460 lung it was 6.44% (active); in the assay on HOP-92 NSCLC, -37.1% (active). Also, the growth with A549/ATCC NSCLC is 12.7%; in the assay with 786-0 renal, 11.7%; in the assay with COLO 205 colon, -63.4% (active); in the assay on DU-145 prostate, 8.43% (active); in the assay on K-562 leukemia, 1.04% (active); in the assay on MALME-3M melanoma, -58.6% (active). In addition, the growth in the assay with MDA-MB-231 breast was 9.01% (active); in the assay on RXF 393 renal, -55.4% (active); with SF-268 CNS, 2.8% (active); in the assay on SF-295 CNS it was -33.4% (active); in the assay on SF-539 CNS it was -32.3% (active); in the assay on UACC-257 melanoma it was -11.7% (active). Further, the growth with M14 melanoma was -80.2% (active).

Regarding `O=C(/C=C/c1ccccc1)c1ccc(-n2cc(CN3CCN(c4cc5c(cc4F)c(=O)c(C(=O)O)cn5C4CC4)CC3)nn2)cc1`, the growth was 79.7% in the assay on NCI-H23 lung; 73% in the assay on NCI-H226 lung; 84.4% with NCI-H322M lung; 79.6% in the assay on HOP-62 NSCLC; 76.1% with NCI-H460 lung; 79.6% with HOP-92 NSCLC. Besides, the growth with A549/ATCC NSCLC is 88.9%; in the assay on 786-0 renal, 54.2%; in the assay on COLO 205 colon, 108%; with DU-145 prostate, 76.3%; in the assay on K-562 leukemia it was 56%; in the assay with MALME-3M melanoma it was 91.2%. The growth in the assay on MDA-MB-231 breast is 89.4%; with RXF 393 renal it was 58.3%; in the assay on SF-268 CNS it was 70.4%; with SF-295 CNS, 91.7%; in the assay with SF-539 CNS it was 69%; in the assay on UACC-257 melanoma, 91%. In the assay with M14 melanoma, the growth was 84.4%.

With `O=C(NCCCCCCNC(=O)OCc1ccc2c(Cl)cc(Cl)c(O)c2n1)OCc1ccc2c(Cl)cc(Cl)c(O)c2n1`, the growth with NCI-H23 lung was -69.2% (active); with NCI-H226 lung, 1.25% (active); in the assay on NCI-H322M lung, 43.6%; in the assay with HOP-62 NSCLC it was -42.5% (active); in the assay with NCI-H460 lung it was -30.7% (active); with HOP-92 NSCLC, -60.1% (active). Further, the growth in the assay on A549/ATCC NSCLC was -39.6% (active); with 786-0 renal, -63.1% (active); with COLO 205 colon, -82.5% (active); in the assay on DU-145 prostate it was -50.4% (active); in the assay with K-562 leukemia, 1.59% (active); with MALME-3M melanoma, -84.5% (active). Besides, the growth in the assay with MDA-MB-231 breast is -92.7% (active); with RXF 393 renal, -87% (active); in the assay on SF-268 CNS it was -50.7% (active); in the assay with SF-295 CNS, 32.4%; with SF-539 CNS, -97.1% (active); in the assay on UACC-257 melanoma, -29.3% (active). Moreover, the growth in the assay with M14 melanoma is -38.7% (active).

On to `Cn1c(C#N)ccc1-c1ccc(F)c(NC(=O)c2ccc(F)cc2)c1`, for which the growth in the assay with NCI-H23 lung is 80.6%; in the assay with NCI-H226 lung, 105%; in the assay with NCI-H322M lung, 97.9%; in the assay on HOP-62 NSCLC, 75.8%; in the assay with NCI-H460 lung it was 80.2%; in the assay on HOP-92 NSCLC it was 70.5%. Moreover, the growth in the assay with A549/ATCC NSCLC was 83.2%; in the assay with 786-0 renal it was 84.8%; in the assay with COLO 205 colon, 90.9%; in the assay on DU-145 prostate, 94.3%; in the assay on K-562 leukemia, 23.6%; in the assay on MALME-3M melanoma, 91.2%. The growth in the assay with MDA-MB-231 breast is 73.7%; in the assay on RXF 393 renal, 85.3%; in the assay with SF-268 CNS, 81.9%; with SF-295 CNS it was 68.8%; in the assay on SF-539 CNS, 73.8%; in the assay on UACC-257 melanoma it was 107%. Also, in the assay on M14 melanoma, the growth was 59.8%.

As for `O=C1/C(=C/c2ccc(Cl)cc2)CN(C(=O)C(Cl)Cl)C/C1=C\c1ccc(Cl)cc1`, the growth is -69.2% (active) in the assay on NCI-H23 lung; -24.4% (active) with NCI-H226 lung; -70.9% (active) in the assay with NCI-H322M lung; -61.5% (active) with HOP-62 NSCLC; -64.9% (active) with NCI-H460 lung; -59.9% (active) in the assay on HOP-92 NSCLC. In addition, the growth was -21.2% (active) with A549/ATCC NSCLC; -80.2% (active) with 786-0 renal; -68.5% (active) in the assay on COLO 205 colon; -89.7% (active) in the assay on DU-145 prostate; -3.91% (active) with K-562 leukemia; -65% (active) with MALME-3M melanoma. Further, the growth with MDA-MB-231 breast is -23.9% (active); in the assay with RXF 393 renal it was -88.2% (active); in the assay on SF-268 CNS, -74.9% (active); in the assay with SF-295 CNS, -86.7% (active); with SF-539 CNS, -96.3% (active); with UACC-257 melanoma it was -42.3% (active). The growth with M14 melanoma is -68.7% (active).

Take `COc1ccc(C(c2cc(OC)c(OC)c(OC)c2)N2CCCCC2)cc1` (configuration not stated): the growth in the assay with NCI-H23 lung is 59.3%; in the assay on NCI-H226 lung it was 55.5%; with NCI-H322M lung, 47.9%; in the assay with HOP-62 NSCLC, 29.8%; in the assay on NCI-H460 lung it was 19.4%; with HOP-92 NSCLC, 44.1%. Also, the growth with A549/ATCC NSCLC is 49.1%; with 786-0 renal, 38.8%; in the assay on COLO 205 colon, 16.1%; in the assay on DU-145 prostate it was 64.2%; with K-562 leukemia it was 18%; with MALME-3M melanoma it was 55.3%. Moreover, the growth with MDA-MB-231 breast was 53.1%; in the assay on RXF 393 renal it was 26%; in the assay with SF-268 CNS, 47.2%; with SF-295 CNS, 18.7%; in the assay with SF-539 CNS, 27.7%; in the assay with UACC-257 melanoma, 54.9%. Besides, the growth in the assay with M14 melanoma is 23.3%.

Consider `O=c1cc(C(F)(F)F)c2cc(-c3cc4ccccc4c(=O)o3)c(O)cc2o1`, for which the growth in the assay with NCI-H23 lung was 54.9%; in the assay on NCI-H226 lung, 68.4%; with NCI-H322M lung it was 87.6%; in the assay on HOP-62 NSCLC, 82.6%; with NCI-H460 lung, 58.9%; with HOP-92 NSCLC, -0.397% (active). The growth in the assay with A549/ATCC NSCLC is 78.5%; in the assay with 786-0 renal it was 80.2%; in the assay with COLO 205 colon, 107%; in the assay with DU-145 prostate, 96.5%; in the assay on K-562 leukemia, 50%; with MALME-3M melanoma, 91.5%. Besides, the growth with MDA-MB-231 breast is 85.7%; in the assay on RXF 393 renal, 86.3%; with SF-268 CNS it was 79.2%; with SF-295 CNS, 89.4%; in the assay with SF-539 CNS, 73.3%; in the assay with UACC-257 melanoma, 70.6%. Also, the growth in the assay with M14 melanoma is 68%.

For the compound `C=CCN=c1sc(-c2ccc3ccccc3c2)cn1NC(=O)c1cc2ccc1CCc1ccc(cc1)CC2`, the growth is 55.8% in the assay with NCI-H23 lung; 75.2% in the assay with NCI-H226 lung; 97.6% in the assay on NCI-H322M lung; 75.2% in the assay on HOP-62 NSCLC; 52.3% with NCI-H460 lung; 59.6% in the assay on HOP-92 NSCLC. In addition, the growth in the assay on A549/ATCC NSCLC was 56.1%; in the assay with 786-0 renal it was 70.1%; in the assay with COLO 205 colon it was 44.5%; with DU-145 prostate, 75%; with K-562 leukemia, 35%; in the assay with MALME-3M melanoma, 76.7%. Moreover, the growth with MDA-MB-231 breast is 92.9%; in the assay with RXF 393 renal, 74.1%; in the assay on SF-268 CNS, 62.3%; with SF-295 CNS, 46%; with SF-539 CNS, 77.9%; in the assay with UACC-257 melanoma, 48.7%. Further, in the assay on M14 melanoma, the growth is 75.6%.
